Here are results for 33 compounds from PubChem BioAssay (NCATS).

Structures are written as SMILES. Records with an inconclusive call do not appear. A call without a number means that no potency is given here. Activity calls are given as the source filed them. Calls come from the whole dose curve; as a rule, active = well fitted inhibition curve with a large enough effect; inconclusive = small, poorly fitted or top-dose-only effect; inactive = no such curve, though single readings can be large or run the other way.
Potency is the fitted concentration of half-maximal effect.

Sequence of Tyrosine-protein kinase Yes (Homo sapiens) (P07947 whole entry, looked up): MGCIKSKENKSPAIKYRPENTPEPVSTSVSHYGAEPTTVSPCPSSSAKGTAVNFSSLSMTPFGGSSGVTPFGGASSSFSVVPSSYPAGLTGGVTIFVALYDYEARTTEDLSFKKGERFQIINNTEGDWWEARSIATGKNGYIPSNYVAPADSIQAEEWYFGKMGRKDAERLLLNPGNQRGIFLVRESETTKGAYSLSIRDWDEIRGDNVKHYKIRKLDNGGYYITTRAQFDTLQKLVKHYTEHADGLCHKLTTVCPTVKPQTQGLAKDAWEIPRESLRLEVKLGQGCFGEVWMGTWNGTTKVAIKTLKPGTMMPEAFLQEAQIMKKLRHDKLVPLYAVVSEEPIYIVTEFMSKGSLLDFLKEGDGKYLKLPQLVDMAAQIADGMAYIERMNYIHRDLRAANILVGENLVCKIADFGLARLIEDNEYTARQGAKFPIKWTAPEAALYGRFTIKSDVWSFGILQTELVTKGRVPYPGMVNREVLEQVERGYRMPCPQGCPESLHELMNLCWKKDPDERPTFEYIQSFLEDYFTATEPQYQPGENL

The target in this assay is Tyrosine-protein kinase Yes (Homo sapiens) (UniProt P07947). In words: qHTS for small molecule inhibitors of Yes1 kinase: Primary Screen (AID 686947). Note: nearly all actives have a fitted effect of over 60% in size. The following applies: Yes1 kinase biochemical qHTS inhibition; series mostly up to 76.9 µM. In short, it runs like this:
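Yes1 (4 nM) preincubated 20 min with compound, then 60 min room-temperature reaction with 0.1 mM ATP and 0.3 mg/mL poly(E4Y) in pH 7.5 Tris, 10 mM MgCl2. ADP measured by ADP-Glo luminescence, normalised to enzyme/no-enzyme controls.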
A general note: Quantitative high-throughput screening tests each substance at several concentrations.
Take `C/C(=C\C(=O)Nc1ccccc1C(=O)O)c1ccc2ccccc2c1`: the Potency result is “inactive”.
Next, `CCOc1cc(C(=O)Nc2ccc(Cl)c(-c3nc4ccccc4[nH]3)c2)cc(OCC)c1OCC`: “inactive”; `Cc1cc(-c2ccc(CC(=O)Nc3ccc(-c4cccnc4)cc3)cc2)ccn1`: “inactive”.
Next, `O=C(Nc1ccc(F)c(C(F)(F)F)c1)Nc1nnc(-c2ccncc2)s1`: “inactive”; `OC(CN1CCC(Cc2ccc(F)cc2)CC1)c1ccc(Cl)cc1` (stereo not drawn): “inactive”.
Next, `CNCc1ccc(-c2[nH]c3cc(F)cc4c3c2CCNC4=O)cc1`: 308 nM (active); `COc1cc2nccc(Oc3ccc(NC(=O)NC4CC4)c(Cl)c3)c2cc1C(N)=O`: 3450 nM (active).
For `Cc1cc([C@@H](C)Nc2ccccc2C(=O)O)c2nc(N3CCOCC3)cc(=O)n2c1`, the Potency result was “inactive”.
Next, `Cn1cnc2c(F)c(Nc3ccc(Br)cc3Cl)c(C(=O)NOCCO)cc21`: “inactive”; `CC(c1cc2ccccc2s1)N(O)C(N)=O` (stereo not drawn): “inactive”.
As to `CNC(=O)c1ccc(C)c(-n2c(C)cc(OCc3ccc(F)cc3F)c(Br)c2=O)c1`, the Potency entry was “inactive”.
As for `Fc1ccc(Cl)cc1-c1nc(Nc2ccncc2)c2nccnc2n1`, the entry is “inactive”.
Next, `Cn1c(=O)c(F)c(Nc2ccc(I)cc2F)c2c(=O)n(C[C@@H](O)CO)cnc21`: “inactive”.
Next, `COc1ccc(-c2c(-c3ccc(O)cc3O)n[nH]c2C)cc1`: 8670 nM (active); `C[C@]12CC[C@H](O)CC1=CC[C@@H]1[C@H]2CC[C@]2(C)C(c3cccnc3)=CC[C@H]12`: “inactive”; `O=c1ncn2nc(Sc3ccc(F)cc3F)ccc2c1-c1c(Cl)cccc1Cl`: “inactive”.
With `Cn1cc(-c2ccc3nnc(C(F)(F)c4ccc5ncccc5c4)n3n2)cn1`, the Potency result is “inactive”.
Next, `Cc1ccc2c(c1)C(=O)[C@@]1(O)CCN(c3ccccc3)C1=N2`: “inactive”; `O=C(O)[C@@H](c1ccc(OCc2ccc3ccccc3n2)cc1)C1CCCC1`: “inactive”.
As for `O=S(=O)(N=Cc1c(O)ccc2ccccc12)c1cccs1`, the entry is “inactive”; as for `Cc1cccc(-c2nn(C(=S)Nc3ccccc3)cc2-c2ccnc3ccccc23)n1`, 2440 nM (active).
As for `O=C(C=Cc1ccc(/C=C/C(=O)Nc2ccc(C3=NCCN3)cc2)cc1)Nc1ccc(C2=NCCN2)cc1`, the entry is “inactive”; as for `CC(C)(N)C(=O)N[C@H](COCc1ccccc1)C(=O)N1CCC2(CC1)CN(S(C)(=O)=O)c1ccccc12`, “inactive”.
For `Nc1nc2ccc(OC(F)(F)F)cc2s1`, the Potency entry was “inactive”.
As for `CCc1cncnc1N1CCN(Cc2nc3ccc(C(F)(F)F)cc3[nH]2)CC1`, the entry is “inactive”; as for `NC(=O)c1ccc(-c2nc(-c3ccc4c(c3)OCO4)c(-c3ccccn3)[nH]2)cc1`, “inactive”.
For `Cc1cccc(-c2[nH]c(C(C)(C)C)nc2-c2ccc3nccnc3c2)n1`, the Potency was 688 nM (active).
Consider `O=C(O)CCc1ccc(NCc2cccc(Oc3ccccc3)c2)cc1`, for which the Potency result was “inactive”.
Next, `Cc1n[nH]c(C)c1Cc1sc2c(c1C(=O)N1C[C@H](O)CO1)c(=O)n(C)c(=O)n2CC(C)C`: “inactive”; `O=C(OCC#CCSc1nnc(-c2ccc3ccccc3c2)o1)c1cc2ccccc2s1`: “inactive”.
For the compound `Cc1[nH]c(=O)c(C#N)cc1-c1ccc2nccn2c1`, the Potency result was “inactive”.
For the compound `Cc1cc(Nc2nc(N[C@@H](C)c3ncc(F)cn3)ncc2Cl)n[nH]1`, the Potency is 772 nM (active).
Next, `CS(=O)(=O)c1cccc(CNc2nc(Nc3ccc4c(c3)CCC(=O)N4)ncc2C(F)(F)F)c1`: 972 nM (active).
